# Assay outcomes: PubChem BioAssay, National Center for Advancing Translational Sciences (NCATS)
# Hits are enriched below; roughly 17% of the tested compounds scored in any of these assays.
# DT40 TDP1 CPT – DT40-hTDP1 cell growth loss with CPT. chicken DT40 Tdp1-/-;hTDP1 cells + 20 nM CPT, ATP luminescence, 48 h. Potency, µM (top dose mostly 46.2 µM), hits mostly inhibitors. hit rate 12% among 420,000. AID 686979; further: nearly all actives have a fitted effect of over 55% in size
#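 Chicken DT40 Tdp1-/- cells stably complemented with human TDP1 were seeded at 400 cells/well in medium containing 20 nM camptothecin, exposed to pin-transferred compounds, and grown at 37 °C for at least 48 hr. Viability was read as ATP luminescence.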
# ATXN2 expr inh – reduces ATXN2 reporter expression in HEK-293 cells | HEK-293 ATXN2-luciferase reporter, luminescence, 24 h | Potency, µM (titrated, usually from 57 µM), usual class: inhibitors | hit rate 0.72% among 360,000 | AID 1745845; further: nearly all actives have a fitted effect of over 55% in size
#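 qHTS (up to 57 uM final) was run with 24 h compound exposure of reporter cells at 37 °C. Each well was multiplexed: SteadyGlo luminescence measured ATXN2-luciferase expression after a fluorogenic Gly-Phe-AFC viability readout (25 uM final).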
# TGFb SMAD3 inh – inhibitors of TGF-b signaling. HepG2 CAGA-GFP TGF-b/SMAD3 reporter, GFP fluorescence, 18 h; TGF-beta stimulated, 500 pg/mL final. Potency, µM (top dose mostly 46.1 µM), most hits filed as inhibitors. hit rate 1.2% among 410,000. AID 588855; further: nearly all actives have a fitted effect of over 65% in size
#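 HEPG2 CAGA-GFP cells (1000/well, DMEM with 1% FBS) were pre-incubated 2 h at 37 degrees C, given compound by pin tool, then stimulated with TGF-beta at 500 pg/mL final for 18 h before per-cell GFP fluorescence imaging.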
# ATXN viability – reduces viability in counter-screen for ATXN expression inhibitors. Potency, µM (titrated, usually from 56.7 µM), most hits filed as cytotoxic. S2 cells (HEK-293 line with an ATXN2-luciferase reporter) viability, CellTiter-Fluor protease fluorescence, 24 h. hit rate 0.49% among 400,000; further: nearly all actives have a fitted effect of over 40% in size
# HepG2 tox – counter-screen for TGF-b inhibitors: cytotoxicity in HepG2 cells. HepG2 CAGA-GFP viability, ATP luminescence, 18 h. Potency, µM (top dose mostly 46.1 µM), hits mostly cytotoxic. hit rate 0.76% among 410,000. AID 588856
#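 CellTiter-Glo luminescence gave cytotoxicity after 18 hours at 37 degrees C. The cells were HepG2 CAGA-GFP in 1% FBS DMEM, stimulated with 500 pg/mL TGF-beta after compound addition. %Activity was normalised to no-cell wells (complete cell-killing) and DMSO (no toxicity), and curves were fitted and classified.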
# TDP1 cell noCPT – qHTS for Inhibitors of human tyrosyl-DNA phosphodiesterase 1 (TDP1): qHTS in cells in absence of CPT | DT40 Tdp1-/- hTDP1 cells, no CPT, ATP luminescence, 48 h | Potency, µM (titrated, usually from 46.2 µM), actives largely listed as inhibitors | hit rate 15% among 420,000; further: nearly all actives have a fitted effect of over 55% in size
#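 Compound effects on proliferation are scored in DT40 Tdp1-/-;hTDP1 cells in the absence of CPT. ATP levels (CellTiter-Glo luminescence) are recorded after a ≥48 hr, 37 °C incubation.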
# Hits are given with their value; – = inactive; ? = inconclusive; · = no result given; ! = repeats disagree; [ ] = remark or other dose. The call rests on the fitted dose curve; in most records, active means well fitted curve in the direction sought with a large enough effect; inconclusive means small, poorly fitted or top-dose-only effect, or another doubt; inactive means no such curve, though single readings can be large; an effect the other way counts as inactive or inconclusive.
SMILES,DT40 TDP1 CPT,ATXN2 expr inh,TGFb SMAD3 inh,ATXN viability,HepG2 tox,TDP1 cell noCPT
COc1ccc(/C=C/C(=O)Nc2ccc3nc4c(c(Nc5ccccc5OC)c3c2)CCCC4)cc1,3.3µM,·,7.1µM,·,–,3.7µM
c1ccc(-c2nc3ccccc3[nH]2)nc1,?,–,–,–,–,16µM
CS(=O)(=O)N1CCc2cc(C(=O)Nc3ccc(O)cc3)ccc21,–,–,–,–,–,–
Cc1cc2nc(C)n(CCCNC(=O)Nc3cccc4ccccc34)c2cc1C,23.1µM,–,–,–,–,14.6µM
CN(C(=O)CSc1nc2c(c(=O)[nH]1)CCCC2)C1CCCCC1,?,–,–,–,–,–
O=C1CC(N2CCN(Cc3ccc4c(c3)OCO4)CC2)C(=O)N1CCc1ccccc1 (centres undefined),13µM,–,–,–,–,?
N#Cc1c(NC(=O)C2CC(c3c(F)cccc3Cl)=NO2)sc2c1CCC2 (centres undefined),?,–,?,–,–,0.21µM
O=C(C1CCC(CNS(=O)(=O)c2ccc(Br)s2)CC1)N1CCN(c2ccccc2Cl)CC1 (centres undefined),9.2µM,–,–,–,–,8.2µM
CCOC(=O)c1cnc2ccc(C)cc2c1NCCN1CCOCC1,–,–,–,?,–,–
COc1ccc(CNc2ccc(S(N)(=O)=O)cc2)c(OC)c1OC,–,–,–,–,–,–
Oc1[nH]c2ccccc2c1C1=NCCCCC1,–,–,–,–,–,–
COc1ccc(CNC(=O)CN2C(=O)CSc3ccc(S(=O)(=O)N4CCOCC4)cc32)c(OC)c1,–,–,–,–,–,–
CSCCC(NC(=O)c1ccco1)C(=O)NC1CCCCCC1 (centres undefined),–,–,–,–,–,–
Cc1cccc(-n2c(=O)c3c(c4cc(C)ccc4n3C)n(Cc3ccccc3F)c2=O)c1,–,–,–,–,–,?
COc1ccc2c(c1)oc(=O)c1c3ccccc3[nH]c21,?,–,–,–,–,?
COc1ccc(C=Cc2ccc3ccccc3n2)c(OC)c1,–,·,?,·,–,23µM
COc1ccc(OC)c(CNC(=O)c2cc(-c3ccc(Cl)s3)nc3ccccc23)c1,14.6µM,–,–,–,–,9.2µM
CC(=O)Nc1ccc(S(=O)(=O)NNC(=O)c2cccc(Cl)c2)cc1,–,–,–,–,–,–
OC[C@@H]1CN(Cc2cccs2)C[C@H](n2cnc3c(N4CCN(c5ccccc5)CC4)ncnc32)O1,23.1µM,–,–,?,–,?
Clc1ncc(C#Cc2ccccc2)c2ncncc12,1.4µM,·,·,·,·,0.79µM
COC(=O)c1scc(-c2ccc(C)cc2)c1S(=O)(=O)N1CCN(c2ccccc2F)CC1,13µM,–,–,–,–,18.4µM
O=C(c1ccc2c(=O)n(CCc3ccccc3)c(=O)[nH]c2c1)N1CCN(c2ccccc2)CC1,?,–,–,–,–,?
Cc1ccc(CC(=O)NCc2ccc(Cl)cc2)cc1,4.61µM,·,–,?,–,3.66µM
CC(=O)OC[C@@H]1CN(Cc2ccccc2)C[C@H](n2cnc3c(N4CCN(c5ccccc5)CC4)ncnc32)O1,16.4µM,–,–,–,–,18.4µM
Cc1coc2cc3oc(=O)c(CC(=O)NCc4ccccc4)c(C)c3cc12,5.8µM,·,–,·,–,5.17µM
SMILES,DT40 TDP1 CPT,ATXN2 expr inh,TGFb SMAD3 inh,ATXN viability,HepG2 tox,TDP1 cell noCPT
CC(=O)N1CCC[C@@]2(CCN(Cc3ccc(C#N)cc3)C2)C1,–,·,·,·,·,–
CCOc1ccccc1N1CC(C(=O)N(Cc2nnc(-c3ccccc3Cl)o2)C2CC2)CC1=O (centres undefined),?,–,–,–,–,?
COc1ccc(C(=O)CC(=O)C(=O)Nc2cc(C)ccc2C)cc1,–,–,–,–,–,?
COc1cc(-c2noc(-c3ccc(NCC4CCCO4)c([N+](=O)[O-])c3)n2)cc(OC)c1OC (centres undefined),7.3µM,–,–,–,–,3.7µM
CCCCOc1cccc(C2/C(=C(\O)c3ccc4c(c3)OCCO4)C(=O)C(=O)N2CCN2CCOCC2)c1 (centres undefined),?,·,–,–,–,?
CCOC(=O)C1CCN(C(=O)c2ccc3c(c2)C(=O)N(c2ccccc2C)C3=O)CC1,–,–,–,–,–,–
COc1ccc(CNC(=O)Cc2nn(C)c(=O)c3ccccc23)cc1,10µM,–,–,–,–,7.3µM
COCCCNC(=O)CSc1nc2c(sc3ccccc32)c(=O)n1CCc1ccc(OC)c(OC)c1,?,–,–,–,–,5.17µM
CC1=C(C(=O)Nc2ccccc2)C(c2ccncc2)n2nc(SCc3ccccc3)nc2N1 (centres undefined),–,–,–,–,–,–
Cc1cc(C(=O)NCc2nnc3n2CCN(Cc2ccc4c(c2)Cc2ccccc2-4)CC3)c(C)o1,?,·,·,?,·,16.4µM
N#Cc1c(NCc2ccccc2)ccnc1NCc1cccnc1,23µM,–,–,–,–,8.2µM
O=C(NCc1ccccc1)C(c1cc2ccccc2o1)n1c(=O)c(-c2ccccc2)nc2ccccc21 (centres undefined),15µM,·,·,·,·,13µM
CCCn1c(=N)c(C(=O)NC(C)c2ccccc2)cc2c(=O)n3ccccc3nc21 (centres undefined),?,·,–,·,–,?
NC(N)=Nc1nc2cc([N+](=O)[O-])ccc2o1,10µM,–,–,?,–,10µM
COc1cc(C2Nc3cccc4cccc(c34)N2)cc(OC)c1OC(C)=O,?,–,–,?,–,23.1µM
CCOC(=O)c1cc(-c2ccccc2)n(CC(=O)Nc2ccc(OC)cc2OC)c1C,16µM,·,–,·,–,?
COc1ccc(C(=O)CC(=O)C(=O)Nc2ccccc2)cc1,?,–,–,–,–,–
Cc1cc(O)c2c(c1O)C(=O)c1c(O)cc(C)c(O)c1C2=O,–,·,·,·,·,–
CCOC(=O)c1ccc(NC(=S)N(CCCN(CC)CC)Cc2ccco2)cc1,–,–,–,–,–,–
